Measurements: the supplement of paper PMC10849652
About 7,900 targets were measured; listed, in parts, are those with a hit and a random draw of the rest. About 0.6% of all pairs of compound and target were hits. A number with no mark means an inactive call.

Key:
Test in all cases: log2 fold change, soluble protein after heating vs DMSO (PISA); higher = thermal stabilisation; K562 cells, 10 uM, 30 min; active = over 0.2 and 3.5 SD of the protein, either way, in both replicates (recomputed)
[1] = compound: C1=CC=C(C=C1)[C@H](COC2=CC3=C(C=C2)NC(=O)N3)NC(=O)C4=CC=CN(C4=O)CC5=CC(=C(C=C5)F)F
Summary of the method: (§1)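 K562 cells at 2×10^6 cells/mL were treated for 30 min with 10 μM compound, and aliquots were heated for 3 min over 48°C-58°C before pooling. Extraction used PBS with 0.5% NP-40 at 4°C, and soluble protein was the supernatant after 21,000xg for 90 min, measured by TMTpro 16plex LC-MS/MS with channel sums equalised. Thermal stability values, relative to control samples and from duplicates, are log2 fold changes.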

[2] = compound: CC1=C(SC2=C1C(=N[C@H](C3=NN=C(N32)C)CC(=O)N)C4=CC=C(C=C4)Cl)C
Summary of the method: as §1

[3] = compound: CC1=C2C(=CC=C1)N=C(N(C2=O)C3=CC=CC=C3C)CN4C=NC5=C(N=CN=C54)N
Summary of the method: as §1

[4] = compound: Cc1sc2c(c1C)C(c1ccc(Cl)cc1)=N[C@@H](CC(=O)OC(C)(C)C)c1nnc(C)n1-2
Summary of the method: as §1

[5] = compound: c1ccc([C@@H]2C[C@H]2NC2CCNCC2)cc1
Summary of the method: as §1

Sequence of UniProt Q96QU8 (Q96QU8 whole entry, looked up): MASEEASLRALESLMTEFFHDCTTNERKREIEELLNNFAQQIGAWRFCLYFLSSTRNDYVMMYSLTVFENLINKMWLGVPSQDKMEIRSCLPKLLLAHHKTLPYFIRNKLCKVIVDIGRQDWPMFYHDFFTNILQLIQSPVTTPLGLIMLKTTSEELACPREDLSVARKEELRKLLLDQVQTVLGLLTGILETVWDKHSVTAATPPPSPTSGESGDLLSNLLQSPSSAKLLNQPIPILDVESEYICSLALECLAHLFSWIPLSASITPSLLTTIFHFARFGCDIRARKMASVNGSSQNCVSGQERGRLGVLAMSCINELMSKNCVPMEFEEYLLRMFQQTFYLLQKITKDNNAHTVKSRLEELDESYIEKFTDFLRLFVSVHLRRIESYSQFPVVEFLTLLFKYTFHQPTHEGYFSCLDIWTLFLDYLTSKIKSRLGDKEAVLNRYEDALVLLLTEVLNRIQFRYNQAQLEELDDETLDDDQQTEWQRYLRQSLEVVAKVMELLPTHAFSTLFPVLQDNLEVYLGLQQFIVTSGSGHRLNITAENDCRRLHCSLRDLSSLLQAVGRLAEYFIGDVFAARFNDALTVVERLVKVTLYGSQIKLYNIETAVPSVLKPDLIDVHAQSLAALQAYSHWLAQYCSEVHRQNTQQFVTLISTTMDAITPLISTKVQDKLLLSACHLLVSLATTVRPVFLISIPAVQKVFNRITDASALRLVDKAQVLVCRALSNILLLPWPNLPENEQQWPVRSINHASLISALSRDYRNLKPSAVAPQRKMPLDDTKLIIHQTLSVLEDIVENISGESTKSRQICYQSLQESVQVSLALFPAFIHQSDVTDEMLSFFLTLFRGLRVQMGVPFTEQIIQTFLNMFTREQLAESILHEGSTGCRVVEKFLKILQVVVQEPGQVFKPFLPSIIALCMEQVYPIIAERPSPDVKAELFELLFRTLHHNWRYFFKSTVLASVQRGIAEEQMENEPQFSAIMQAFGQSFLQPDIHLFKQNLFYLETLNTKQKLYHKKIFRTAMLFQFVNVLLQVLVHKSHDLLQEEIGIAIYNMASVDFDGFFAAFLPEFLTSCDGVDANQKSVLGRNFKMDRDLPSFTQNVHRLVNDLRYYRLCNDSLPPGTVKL
Sequence of UniProt Q8NDZ6 (Q8NDZ6 whole entry, looked up): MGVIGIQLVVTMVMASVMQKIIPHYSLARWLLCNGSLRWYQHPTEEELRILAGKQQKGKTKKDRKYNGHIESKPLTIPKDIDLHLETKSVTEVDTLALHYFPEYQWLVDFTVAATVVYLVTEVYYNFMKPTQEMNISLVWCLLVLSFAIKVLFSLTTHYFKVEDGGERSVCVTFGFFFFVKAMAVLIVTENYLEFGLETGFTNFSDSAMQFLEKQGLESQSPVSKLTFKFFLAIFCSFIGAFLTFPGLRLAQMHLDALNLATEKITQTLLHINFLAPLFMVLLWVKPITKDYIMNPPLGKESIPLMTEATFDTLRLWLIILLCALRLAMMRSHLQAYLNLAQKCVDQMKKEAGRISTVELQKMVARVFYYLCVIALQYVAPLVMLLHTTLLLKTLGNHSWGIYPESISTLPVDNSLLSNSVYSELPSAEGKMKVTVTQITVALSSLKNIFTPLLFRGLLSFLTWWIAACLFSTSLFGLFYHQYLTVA
Sequence of UniProt Q9Y5K5 (Q9Y5K5 whole entry, looked up): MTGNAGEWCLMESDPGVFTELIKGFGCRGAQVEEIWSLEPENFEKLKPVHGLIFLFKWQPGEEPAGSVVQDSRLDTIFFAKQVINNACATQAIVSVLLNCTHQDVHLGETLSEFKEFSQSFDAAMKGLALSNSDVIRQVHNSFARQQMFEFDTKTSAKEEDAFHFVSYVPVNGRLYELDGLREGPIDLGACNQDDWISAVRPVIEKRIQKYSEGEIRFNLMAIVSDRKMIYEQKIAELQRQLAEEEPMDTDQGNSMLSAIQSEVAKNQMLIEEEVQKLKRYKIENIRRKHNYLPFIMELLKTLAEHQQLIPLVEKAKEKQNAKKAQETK
Sequence of UniProt Q96HV5 (Q96HV5 whole entry, looked up): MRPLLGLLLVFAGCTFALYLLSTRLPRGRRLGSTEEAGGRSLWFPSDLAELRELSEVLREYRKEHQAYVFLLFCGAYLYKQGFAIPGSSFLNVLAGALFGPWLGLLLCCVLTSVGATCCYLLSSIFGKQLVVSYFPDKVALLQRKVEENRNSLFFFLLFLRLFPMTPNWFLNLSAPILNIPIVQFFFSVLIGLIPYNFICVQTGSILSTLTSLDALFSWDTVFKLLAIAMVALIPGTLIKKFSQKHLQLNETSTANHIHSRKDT
Sequence of UniProt Q6PID6 (Q6PID6 whole entry, looked up): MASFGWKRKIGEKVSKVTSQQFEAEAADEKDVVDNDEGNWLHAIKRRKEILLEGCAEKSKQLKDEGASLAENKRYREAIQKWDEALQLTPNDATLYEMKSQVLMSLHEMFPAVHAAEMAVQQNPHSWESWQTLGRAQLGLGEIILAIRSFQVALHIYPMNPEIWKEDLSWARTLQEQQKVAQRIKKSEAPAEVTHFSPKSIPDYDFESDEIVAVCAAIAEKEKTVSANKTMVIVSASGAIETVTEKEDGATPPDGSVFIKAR
Sequence of UniProt Q96ET8 (Q96ET8 whole entry, looked up): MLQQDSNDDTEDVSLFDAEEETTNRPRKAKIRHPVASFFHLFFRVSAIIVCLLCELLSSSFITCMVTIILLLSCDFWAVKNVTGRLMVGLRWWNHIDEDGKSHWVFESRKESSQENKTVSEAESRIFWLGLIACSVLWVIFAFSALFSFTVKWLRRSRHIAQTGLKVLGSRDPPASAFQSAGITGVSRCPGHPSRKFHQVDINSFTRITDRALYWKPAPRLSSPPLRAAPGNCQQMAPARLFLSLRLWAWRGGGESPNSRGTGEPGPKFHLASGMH
Sequence of UniProt Q6ZVM7 (Q6ZVM7 whole entry, looked up): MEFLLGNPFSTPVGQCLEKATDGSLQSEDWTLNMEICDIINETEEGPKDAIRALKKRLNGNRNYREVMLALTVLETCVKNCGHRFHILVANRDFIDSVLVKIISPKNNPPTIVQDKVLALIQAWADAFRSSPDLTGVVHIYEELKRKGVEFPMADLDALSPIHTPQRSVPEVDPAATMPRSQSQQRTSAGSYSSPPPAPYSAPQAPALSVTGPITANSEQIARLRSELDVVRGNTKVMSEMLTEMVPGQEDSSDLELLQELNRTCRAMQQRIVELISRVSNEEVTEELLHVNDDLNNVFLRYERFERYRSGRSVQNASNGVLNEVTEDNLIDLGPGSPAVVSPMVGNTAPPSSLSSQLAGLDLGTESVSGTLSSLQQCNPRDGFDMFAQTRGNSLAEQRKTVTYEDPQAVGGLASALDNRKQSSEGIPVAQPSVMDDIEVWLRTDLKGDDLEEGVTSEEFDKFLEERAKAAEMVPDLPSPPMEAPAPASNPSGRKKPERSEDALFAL
Sequence of UniProt Q9BVJ6 (Q9BVJ6 whole entry, looked up): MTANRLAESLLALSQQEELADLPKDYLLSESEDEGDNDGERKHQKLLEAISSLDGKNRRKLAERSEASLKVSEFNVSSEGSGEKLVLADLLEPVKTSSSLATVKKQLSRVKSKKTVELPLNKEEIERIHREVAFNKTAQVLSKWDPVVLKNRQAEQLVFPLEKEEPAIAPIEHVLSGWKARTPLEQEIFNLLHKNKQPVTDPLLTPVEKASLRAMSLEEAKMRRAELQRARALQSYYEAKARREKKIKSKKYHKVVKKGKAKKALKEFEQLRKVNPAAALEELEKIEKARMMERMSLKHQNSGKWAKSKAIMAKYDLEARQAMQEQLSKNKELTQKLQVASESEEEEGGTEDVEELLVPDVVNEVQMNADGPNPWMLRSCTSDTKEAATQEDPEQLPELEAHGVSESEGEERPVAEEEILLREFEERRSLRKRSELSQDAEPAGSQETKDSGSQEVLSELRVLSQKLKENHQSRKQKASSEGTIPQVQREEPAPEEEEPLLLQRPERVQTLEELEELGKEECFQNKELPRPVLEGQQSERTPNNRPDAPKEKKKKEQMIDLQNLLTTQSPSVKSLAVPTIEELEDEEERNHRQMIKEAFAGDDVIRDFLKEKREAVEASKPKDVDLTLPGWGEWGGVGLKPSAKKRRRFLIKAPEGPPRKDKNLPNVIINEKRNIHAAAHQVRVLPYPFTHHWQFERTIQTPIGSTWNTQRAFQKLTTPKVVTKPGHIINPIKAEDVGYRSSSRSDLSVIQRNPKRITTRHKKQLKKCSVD
Sequence of UniProt Q5VZI3 (Q5VZI3 whole entry, looked up): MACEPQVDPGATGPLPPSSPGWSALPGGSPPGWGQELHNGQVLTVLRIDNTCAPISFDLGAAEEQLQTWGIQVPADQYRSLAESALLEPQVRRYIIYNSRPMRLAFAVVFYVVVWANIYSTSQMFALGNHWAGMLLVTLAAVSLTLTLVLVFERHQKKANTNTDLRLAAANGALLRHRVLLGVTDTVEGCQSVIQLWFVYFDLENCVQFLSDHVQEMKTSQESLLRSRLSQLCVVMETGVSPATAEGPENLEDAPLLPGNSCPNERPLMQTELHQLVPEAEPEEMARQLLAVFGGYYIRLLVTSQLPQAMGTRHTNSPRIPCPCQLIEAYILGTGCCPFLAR
Sequence of UniProt Q96FX7 (Q96FX7 whole entry, looked up): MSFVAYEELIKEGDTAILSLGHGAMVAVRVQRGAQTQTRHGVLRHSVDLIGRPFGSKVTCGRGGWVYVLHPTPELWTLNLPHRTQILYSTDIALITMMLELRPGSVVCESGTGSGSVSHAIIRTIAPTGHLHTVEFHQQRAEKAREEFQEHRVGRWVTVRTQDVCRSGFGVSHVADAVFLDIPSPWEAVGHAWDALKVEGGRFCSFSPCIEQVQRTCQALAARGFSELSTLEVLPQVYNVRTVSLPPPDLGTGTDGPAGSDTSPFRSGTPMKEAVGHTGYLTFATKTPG
Sequence of UniProt O95379 (O95379 whole entry, looked up): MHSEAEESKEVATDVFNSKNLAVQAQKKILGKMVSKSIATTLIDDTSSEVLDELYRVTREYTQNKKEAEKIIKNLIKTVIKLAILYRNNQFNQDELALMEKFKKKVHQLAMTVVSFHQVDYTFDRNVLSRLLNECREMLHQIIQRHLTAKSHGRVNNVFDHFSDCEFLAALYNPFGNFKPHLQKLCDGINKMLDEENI
Sequence of UniProt Q629K1 (Q629K1 whole entry, looked up): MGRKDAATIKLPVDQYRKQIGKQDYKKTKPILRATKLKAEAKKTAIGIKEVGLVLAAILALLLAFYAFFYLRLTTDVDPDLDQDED

Target | log2 fold change [1] | log2 fold change [2] | log2 fold change [3] | log2 fold change [4] | log2 fold change [5]
TMEM87B (UniProt Q96K49) | 0.04 | 0.083 | -0.031 | -0.036 | 0.012
WDR46, A0A0G2JJL1 | 0.129 |  | -0.546 | 0.303 | 
UBE3B (UniProt Q7Z3V4) | -0.081 | -0.147 |  | -0.214 | 0.172
XRCC1 (UniProt P18887) |  | 0.091 |  | 0.07 | 0.062
TMEM268 isoform 3 (UniProt Q5VZI3) | -0.008 | 0 |  | 0.151 | 0.063
TMEM161B (UniProt Q8NDZ6) | -0.076 | 0.13 | 0.018 | 0.092 | 0.08
VDAC1 (UniProt C9JI87) | -0.132 | -0.004 |  |  | 0.137
TNFAIP8 isoform 4 (UniProt O95379) | -0.021 | 0.026 | 0.02 | -0.042 | -0.011
TVP23C (UniProt Q96ET8) |  | 0.048 | 0.041 | 0.029 | 0.086
UXT isoform 2 (UniProt Q9UBK9) | 0.046 | 0.063 | 0.065 | -0.005 | -0.077
TMEM41A (UniProt Q96HV5) | 0.01 |  | 0.06 | -0.08 | 
TTC33 (UniProt Q6PID6) | -0.142 | 0.018 | 0.073 |  | 0.019
USP24 (UniProt Q9UPU5) | 0.114 | 0.02 | 0.105 | -0.198 | -0.033
TMEM104 (UniProt Q8NE00) |  | 0.001 |  |  | 0.24
TTC26 | 0.06 |  | 0.02 | 0.198 | 
XPO6 (UniProt Q96QU8) | 0.35 | 0.019 | 0.082 | 0.015 | -0.072
UCHL5 (UniProt Q9Y5K5) | -0.048 | 0.004 | 0.043 | 0.027 | 0.004
UTP20 (UniProt O75691) |  |  |  | 0.034 | 
TRIQK (UniProt Q629K1) | 0.098 | 0.028 |  | -0.052 | 0.048
TOM1L2 (UniProt Q6ZVM7) |  | 0.138 | 0.101 |  | -0.001
UTP14A (UniProt Q9BVJ6) | 0.039 | -0.276 | -0.154 | 0.124 | 0.029
TMEM179B (UniProt Q7Z7N9) | -0.065 | 0.081 |  | 0.005 | -0.024
VPS53 isoform 4 (UniProt Q5VIR6) | -0.009 | 0.02 | 0.049 | -0.006 | -0.007
TMEM189-UBE2V1 (UniProt I3L0A0) | -0.047 | 0.02 | 0.102 | -0.02 | 0.048
TRMT61A (UniProt Q96FX7) | 0.157 | -0.033 | -0.051 | 0.141 | -0.049
U2AF1L5 (UniProt P0DN76) | -0.008 |  | -0.075 | 0.057 | 
TXNL4B (UniProt Q9NX01) | 0.1 | 0.068 | -0.537 (active) | -0.102 | -0.12
ULBP1 (UniProt Q9BZM6) |  | 0.014 | -0.001 | -0.036 | -0.038
TXNRD1 isoform 7 (UniProt Q16881) | 0.046 |  | 0.138 |  | 
UBAP2L (UniProt F8W726) | -0.05 |  |  | 0.046 | 
